# Results from PubChem BioAssay AID2283221 (EPA ToxCast).
# Results filed as inconclusive are left out. Active and inactive are the calls of the source. Rule for the calls: active = hit-call score of the fitted dose curve at least 0.9, where 1 is the maximum; inconclusive = response in the unintended direction; inactive = score below 0.9.
# Molecular target: human Spleen Associated Tyrosine Kinase (Syk), SYK (gene 6850) (UniProt P43405)
# Assay: NVS_ENZ_hSyk: NovaScreen (NVS) Enzymatic Assay for human Spleen Associated Tyrosine Kinase (Syk)
# Protocol: NVS_ENZ_hSyk is a biochemical, single-readout assay that uses extracted gene-proteins in a cell-free assay. Measurements were taken 1 hour after chemical dosing in a 96-well plate.NVS_ENZ_hSyk is one of one assay component(s) measured or calculated from the NVS_ENZ_hSyk assay. It is designed to make measurements of enzyme activity, a form of enzyme reporter, as detected with fluorescence intensity signals by Fluorescence and electrophoretic mobility shift technology.Data from the assay component NVS_ENZ_hSyk was analyzed into 1 assay endpoint. This assay endpoint, NVS_ENZ_hSyk, was analyzed in the positive analysis fitting direction relative to DMSO as the negative control and baseline of activity. Using a type of enzyme reporter, loss-of-signal activity can be used to understand changes in the enzymatic activity as they relate to the gene SYK. Furthermore, this assay endpoint can be referred to as a primary readout, because this assay has produced […] where this one serves a enzymatic activity function. To generalize the intended target to other relatable targets, this assay endpoint is annotated to the kinase intended target family, where the subfamily is non-receptor tyrosine kinase.
# Binding assays used specific radioligands (tritiated, iodinated) with non-radioactive competitive displacement ligands in agonist or antagonist protocols (as indicated) and various reference compounds and inhibitors to titrate specific binding to receptors and transporters. Most enzyme assays (CYPs, kinases, phosphatases, proteases, HDACs) used recombinant protein and specific substrates (fluorescence mostly, some colorimetric and radioactive) and inhibitors, followed by a biochemical separation of substrate and product. All assays for the biochemical HTS were initially run in duplicate at a single concentration (10 uM for CYP450 assays and 25 uM for all others). Assay-chemical combinations meeting a pre-defined threshold (e.g., 30% inhibition and other criteria defined below) were then run in singleton concentration-response format with maximum concentration of 20 uM for CYPs and 50 uM for all others. Each assay was run with positive and negative controls, and concurrent controls on every plate. The follow-up (secondary) screen tested active chemical-pairs in concentration series, as well as a few additional assays not tested in the primary screen, some selected negative inactives, and several cases re-run in the concentration series for confirmatory purposes.
SMILES,AC50,outcome
O=C(O)C1(C(=O)Nc2ccc(Cl)cc2Cl)CC1,15.4 µM (active),–
S=C(S)NCCNC(=S)S.[Mn+2].[S-]C([S-])=NCCN=C([S-])[S-].[Zn+2],9.71 µM (active),–
COP(N)(=O)SC (configuration not stated),–,inactive
CC[C@H](C)[C@H]1O[C@]2(C=C[C@@H]1C)C[C@@H]1C[C@@H](C/C=C(\C)[C@@H](O[C@H]3C[C@H](OC)[C@@H](O[C@H]4C[C@H](OC)[C@@H](NC)[C@H](C)O4)[C@H](C)O3)[C@@H](C)/C=C/C=C3\CO[C@@H]4[C@H](O)C(C)=C[C@@H](C(=O)O1)[C@]34O)O2,–,inactive
CNc1cnn(-c2cccc(C(F)(F)F)c2)c(=O)c1Cl,–,inactive
CCNc1nc(Cl)nc(NC(C)C)n1,–,inactive
CCOCN(C(=O)CCl)c1c(C)cccc1CC,–,inactive
